In publication PMC7862700, “An all-to-all approach to the identification of sequence-specific readers for epigenetic DNA modifications on cytosine”:

Key:
Experiment in all cases: DAPPL (digital affinity profiling via proximity ligation, sequencing); 10 mM Tris-HCl pH 7.5, 50 mM NaCl, 1 mM DTT, 4% glycerol, room temperature, 30 min; GST-TFs on glutathione beads, 16-mer random dsDNA library, 0.1% formaldehyde crosslink after washing; high values mean tight binding
FEV = molecular target: T1, FEV (Homo sapiens, UniProt Q99581 1-238); details: protein: recombinant; tags: N-terminal GST; dsDNA, one strand shown
T1 sequence: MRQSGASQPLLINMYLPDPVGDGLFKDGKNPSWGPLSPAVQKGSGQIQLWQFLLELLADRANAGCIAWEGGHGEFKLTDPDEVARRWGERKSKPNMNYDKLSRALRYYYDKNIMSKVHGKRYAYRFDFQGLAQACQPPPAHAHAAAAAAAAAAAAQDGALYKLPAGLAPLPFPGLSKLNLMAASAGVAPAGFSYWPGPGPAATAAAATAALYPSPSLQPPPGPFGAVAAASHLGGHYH
Outline: (§1)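 Beads coated with glutathione captured GST-fused human transcription factors that had been expressed in yeast, and the factors were then given DNA barcodes and pooled with a tag-only sample. The pools were incubated with 200 nmole of a random double-stranded 16-mer DNA library in Tris/NaCl/DTT/glycerol buffer for 30 min at room temperature, washed, crosslinked with 0.1% formaldehyde and proximity-ligated with BsaI/T4 ligase at 37 °C for 1 h. PCR amplification and Illumina NextSeq500 sequencing came last. Binding signal is each hexamer's read frequency for a factor divided by its frequency for the tag-only sample.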

ETV5 = ETV5 (Homo sapiens, UniProt P41161 1-510); details: protein: recombinant; tags: N-terminal GST; dsDNA, one strand shown
Outline: as §1

HSF1 = HSF1 (Homo sapiens, UniProt Q00613 1-529); details: protein: recombinant; tags: N-terminal GST; chain copies: 3; dsDNA, one strand shown
Outline: as §1

SPIC = molecular target: T2, SPIC (Homo sapiens, UniProt Q8N5J4 1-248); details: protein: recombinant; tags: N-terminal GST; dsDNA, one strand shown
T2 sequence: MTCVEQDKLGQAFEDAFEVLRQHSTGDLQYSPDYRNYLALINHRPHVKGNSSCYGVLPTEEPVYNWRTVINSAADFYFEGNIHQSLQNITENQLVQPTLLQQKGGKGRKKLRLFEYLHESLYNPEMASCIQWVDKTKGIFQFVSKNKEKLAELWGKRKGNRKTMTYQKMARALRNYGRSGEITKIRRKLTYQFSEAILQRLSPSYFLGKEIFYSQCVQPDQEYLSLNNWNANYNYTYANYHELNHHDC
Outline: as §1

ELF4 = ELF4 (Homo sapiens, UniProt Q99607 1-663); details: protein: recombinant; tags: N-terminal GST; dsDNA, one strand shown
Outline: as §1

ELK4 = molecular target: T3, ELK4 (Homo sapiens, UniProt P28324-2 1-405); details: protein: recombinant; tags: N-terminal GST; dsDNA, one strand shown
T3 sequence: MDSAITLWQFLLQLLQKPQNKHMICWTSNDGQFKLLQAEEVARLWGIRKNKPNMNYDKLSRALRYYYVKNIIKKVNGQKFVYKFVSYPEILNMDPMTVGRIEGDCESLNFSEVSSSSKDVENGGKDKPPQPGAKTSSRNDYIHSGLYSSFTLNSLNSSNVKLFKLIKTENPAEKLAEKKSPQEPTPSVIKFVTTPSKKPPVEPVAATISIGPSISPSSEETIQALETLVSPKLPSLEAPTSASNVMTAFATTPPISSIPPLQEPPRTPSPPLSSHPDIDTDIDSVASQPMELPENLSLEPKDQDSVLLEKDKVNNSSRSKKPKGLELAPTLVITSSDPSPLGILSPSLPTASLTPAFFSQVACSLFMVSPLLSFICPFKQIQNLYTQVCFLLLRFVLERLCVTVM
Outline: as §1

ETV2 = molecular target: T4, ETV2 (Homo sapiens, UniProt O00321 1-342); details: protein: recombinant; tags: N-terminal GST; dsDNA, one strand shown
T4 sequence: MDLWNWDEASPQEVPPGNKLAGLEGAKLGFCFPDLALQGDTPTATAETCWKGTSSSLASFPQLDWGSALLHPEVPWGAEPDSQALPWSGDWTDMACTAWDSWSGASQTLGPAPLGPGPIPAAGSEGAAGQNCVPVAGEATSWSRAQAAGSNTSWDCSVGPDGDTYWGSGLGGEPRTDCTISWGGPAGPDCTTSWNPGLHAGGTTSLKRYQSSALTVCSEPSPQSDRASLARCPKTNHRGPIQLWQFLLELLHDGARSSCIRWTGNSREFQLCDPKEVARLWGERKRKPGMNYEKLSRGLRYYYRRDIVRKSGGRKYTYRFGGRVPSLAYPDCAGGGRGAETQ
Outline: as §1

ELF3 = molecular target: T5, ELF3 (Homo sapiens, UniProt P78545 1-371); details: protein: recombinant; tags: N-terminal GST; dsDNA, one strand shown
T5 sequence: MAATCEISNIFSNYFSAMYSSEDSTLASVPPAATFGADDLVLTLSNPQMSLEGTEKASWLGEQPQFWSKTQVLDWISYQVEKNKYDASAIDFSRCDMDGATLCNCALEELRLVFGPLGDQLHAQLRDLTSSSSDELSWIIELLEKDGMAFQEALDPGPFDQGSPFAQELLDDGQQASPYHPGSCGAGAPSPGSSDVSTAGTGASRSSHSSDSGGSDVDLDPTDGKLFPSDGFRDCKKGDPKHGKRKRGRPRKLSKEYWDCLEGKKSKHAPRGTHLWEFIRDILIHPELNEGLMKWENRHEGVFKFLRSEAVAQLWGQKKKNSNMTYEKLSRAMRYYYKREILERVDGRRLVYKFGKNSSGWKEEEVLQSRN
Outline: as §1

CRX = CRX (Homo sapiens, UniProt O43186 1-299); details: protein: recombinant; tags: N-terminal GST; dsDNA, one strand shown
Outline: as §1

ETV1 = ETV1 (Homo sapiens, UniProt P50549 1-477); details: protein: recombinant; tags: N-terminal GST; dsDNA, one strand shown
Outline: as §1

ERF = molecular target: T6, ERF (Homo sapiens, UniProt P50548 1-548); details: protein: recombinant; tags: N-terminal GST; dsDNA, one strand shown
T6 sequence: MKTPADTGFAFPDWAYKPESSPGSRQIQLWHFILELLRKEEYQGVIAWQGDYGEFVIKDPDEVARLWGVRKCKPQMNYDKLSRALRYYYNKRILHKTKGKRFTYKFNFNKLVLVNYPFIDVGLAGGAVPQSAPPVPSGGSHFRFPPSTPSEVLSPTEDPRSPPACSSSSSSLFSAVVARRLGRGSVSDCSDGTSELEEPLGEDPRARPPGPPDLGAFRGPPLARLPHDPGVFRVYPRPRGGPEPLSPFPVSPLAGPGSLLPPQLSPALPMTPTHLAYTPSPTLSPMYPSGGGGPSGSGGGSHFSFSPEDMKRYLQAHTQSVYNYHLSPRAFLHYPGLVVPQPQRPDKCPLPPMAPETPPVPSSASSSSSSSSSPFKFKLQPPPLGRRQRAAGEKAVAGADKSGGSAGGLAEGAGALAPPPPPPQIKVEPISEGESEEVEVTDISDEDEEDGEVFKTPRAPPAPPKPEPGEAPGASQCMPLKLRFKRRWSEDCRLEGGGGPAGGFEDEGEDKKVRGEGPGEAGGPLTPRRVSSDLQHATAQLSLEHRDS
Outline: as §1

ETV3L = molecular target: T7, ETV3L (Homo sapiens, UniProt Q6ZN32 1-361); details: protein: recombinant; tags: N-terminal GST; dsDNA, one strand shown
T7 sequence: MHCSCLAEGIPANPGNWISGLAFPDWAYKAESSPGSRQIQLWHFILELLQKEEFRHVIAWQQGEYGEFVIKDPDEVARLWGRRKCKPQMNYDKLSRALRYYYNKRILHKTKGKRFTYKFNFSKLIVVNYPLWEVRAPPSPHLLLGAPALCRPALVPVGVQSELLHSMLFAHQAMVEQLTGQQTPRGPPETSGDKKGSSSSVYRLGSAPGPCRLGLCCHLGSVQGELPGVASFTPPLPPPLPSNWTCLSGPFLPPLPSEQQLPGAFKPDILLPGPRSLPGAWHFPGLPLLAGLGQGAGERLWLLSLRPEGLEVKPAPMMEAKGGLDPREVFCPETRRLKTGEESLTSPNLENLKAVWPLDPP
Outline: as §1

ETS2 = molecular target: T8, ETS2 (Homo sapiens, UniProt P15036 1-469); details: protein: recombinant; tags: N-terminal GST; dsDNA, one strand shown
T8 sequence: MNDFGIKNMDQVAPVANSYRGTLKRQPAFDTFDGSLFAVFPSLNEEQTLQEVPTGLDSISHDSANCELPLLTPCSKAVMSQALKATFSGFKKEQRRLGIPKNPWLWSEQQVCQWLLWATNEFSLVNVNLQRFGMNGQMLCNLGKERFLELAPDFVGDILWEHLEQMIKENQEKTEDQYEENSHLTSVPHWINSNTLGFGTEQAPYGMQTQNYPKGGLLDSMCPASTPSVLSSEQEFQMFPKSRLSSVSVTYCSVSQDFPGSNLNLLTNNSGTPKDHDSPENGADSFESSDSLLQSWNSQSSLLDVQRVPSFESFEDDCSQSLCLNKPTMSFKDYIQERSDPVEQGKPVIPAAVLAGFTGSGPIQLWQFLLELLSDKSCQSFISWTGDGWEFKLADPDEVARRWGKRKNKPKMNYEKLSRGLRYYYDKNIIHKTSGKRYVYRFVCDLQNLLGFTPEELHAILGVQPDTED
Outline: as §1

SPDEF = molecular target: T9, SPDEF (Homo sapiens, UniProt O95238 1-335); details: protein: recombinant; tags: N-terminal GST; dsDNA, one strand shown
T9 sequence: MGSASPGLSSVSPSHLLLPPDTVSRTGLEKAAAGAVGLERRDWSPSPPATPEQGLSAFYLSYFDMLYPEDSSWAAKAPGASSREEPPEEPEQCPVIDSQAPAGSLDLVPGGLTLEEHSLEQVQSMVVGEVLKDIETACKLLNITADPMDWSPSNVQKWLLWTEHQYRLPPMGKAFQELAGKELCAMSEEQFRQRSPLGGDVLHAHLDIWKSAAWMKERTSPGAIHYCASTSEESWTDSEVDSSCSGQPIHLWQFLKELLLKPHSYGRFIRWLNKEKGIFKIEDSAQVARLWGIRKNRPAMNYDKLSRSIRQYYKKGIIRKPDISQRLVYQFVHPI
Outline: as §1

ETV7 = molecular target: T10, ETV7 (Homo sapiens, UniProt Q9Y603 1-341); details: protein: recombinant; tags: N-terminal GST; dsDNA, one strand shown
T10 sequence: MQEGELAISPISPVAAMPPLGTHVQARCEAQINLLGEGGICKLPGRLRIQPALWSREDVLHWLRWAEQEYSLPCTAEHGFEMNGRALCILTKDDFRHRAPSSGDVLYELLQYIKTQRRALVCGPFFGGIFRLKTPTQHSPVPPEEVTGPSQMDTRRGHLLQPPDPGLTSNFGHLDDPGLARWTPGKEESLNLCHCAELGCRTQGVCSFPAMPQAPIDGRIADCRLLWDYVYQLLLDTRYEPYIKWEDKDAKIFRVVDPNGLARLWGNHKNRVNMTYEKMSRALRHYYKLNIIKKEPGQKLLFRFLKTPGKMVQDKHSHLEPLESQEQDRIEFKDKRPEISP
Outline: as §1

ELF5 = molecular target: T11, ELF5 (Homo sapiens, UniProt Q9UKW6-2 1-255); details: protein: recombinant; tags: N-terminal GST; dsDNA, one strand shown
T11 sequence: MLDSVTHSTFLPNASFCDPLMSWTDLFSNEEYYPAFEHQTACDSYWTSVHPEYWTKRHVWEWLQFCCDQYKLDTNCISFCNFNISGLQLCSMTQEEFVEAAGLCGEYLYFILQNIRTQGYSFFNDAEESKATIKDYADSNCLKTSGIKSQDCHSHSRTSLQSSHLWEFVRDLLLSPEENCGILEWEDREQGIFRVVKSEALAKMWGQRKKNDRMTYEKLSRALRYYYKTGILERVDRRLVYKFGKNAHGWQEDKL
Outline: as §1

ETV3 = molecular target: T12, ETV3 (Homo sapiens, UniProt P41162-2 1-143); details: protein: recombinant; tags: N-terminal GST; dsDNA, one strand shown
T12 sequence: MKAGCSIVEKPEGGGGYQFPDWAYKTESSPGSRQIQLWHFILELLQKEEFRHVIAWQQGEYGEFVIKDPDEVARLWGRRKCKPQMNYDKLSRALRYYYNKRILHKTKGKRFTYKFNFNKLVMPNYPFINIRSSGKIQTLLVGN
Outline: as §1

ETV6 = ETV6 (Homo sapiens, UniProt P41212 1-452); details: protein: recombinant; tags: N-terminal GST; dsDNA, one strand shown
Outline: as §1

ETV1, sequence (P50549 whole entry): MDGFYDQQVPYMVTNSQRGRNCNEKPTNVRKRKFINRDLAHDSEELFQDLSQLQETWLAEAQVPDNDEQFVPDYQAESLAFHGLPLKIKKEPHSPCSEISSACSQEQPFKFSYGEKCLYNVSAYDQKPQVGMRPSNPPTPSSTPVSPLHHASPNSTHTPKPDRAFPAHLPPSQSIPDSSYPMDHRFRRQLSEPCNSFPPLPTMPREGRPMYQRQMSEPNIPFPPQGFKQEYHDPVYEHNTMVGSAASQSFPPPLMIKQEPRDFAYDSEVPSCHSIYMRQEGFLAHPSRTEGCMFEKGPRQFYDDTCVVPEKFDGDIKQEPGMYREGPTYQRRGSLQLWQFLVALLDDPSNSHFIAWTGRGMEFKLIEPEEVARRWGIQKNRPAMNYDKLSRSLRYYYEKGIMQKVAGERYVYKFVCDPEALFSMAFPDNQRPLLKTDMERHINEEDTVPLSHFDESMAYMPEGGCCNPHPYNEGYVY
HSF1, sequence (Q00613 whole entry): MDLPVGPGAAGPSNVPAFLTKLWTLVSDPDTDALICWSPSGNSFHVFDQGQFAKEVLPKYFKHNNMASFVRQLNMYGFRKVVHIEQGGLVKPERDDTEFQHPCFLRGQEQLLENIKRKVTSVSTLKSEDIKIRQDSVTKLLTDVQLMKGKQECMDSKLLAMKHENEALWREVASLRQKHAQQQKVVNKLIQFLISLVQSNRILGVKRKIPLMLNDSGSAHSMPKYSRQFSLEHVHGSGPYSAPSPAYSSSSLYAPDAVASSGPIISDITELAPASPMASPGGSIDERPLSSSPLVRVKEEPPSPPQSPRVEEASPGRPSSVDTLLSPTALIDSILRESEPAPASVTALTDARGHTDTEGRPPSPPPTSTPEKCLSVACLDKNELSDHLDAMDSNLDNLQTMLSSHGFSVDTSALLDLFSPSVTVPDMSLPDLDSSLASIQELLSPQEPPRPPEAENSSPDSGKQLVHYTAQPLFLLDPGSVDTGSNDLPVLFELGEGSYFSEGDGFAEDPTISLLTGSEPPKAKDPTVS
ELF4, sequence (Q99607 whole entry): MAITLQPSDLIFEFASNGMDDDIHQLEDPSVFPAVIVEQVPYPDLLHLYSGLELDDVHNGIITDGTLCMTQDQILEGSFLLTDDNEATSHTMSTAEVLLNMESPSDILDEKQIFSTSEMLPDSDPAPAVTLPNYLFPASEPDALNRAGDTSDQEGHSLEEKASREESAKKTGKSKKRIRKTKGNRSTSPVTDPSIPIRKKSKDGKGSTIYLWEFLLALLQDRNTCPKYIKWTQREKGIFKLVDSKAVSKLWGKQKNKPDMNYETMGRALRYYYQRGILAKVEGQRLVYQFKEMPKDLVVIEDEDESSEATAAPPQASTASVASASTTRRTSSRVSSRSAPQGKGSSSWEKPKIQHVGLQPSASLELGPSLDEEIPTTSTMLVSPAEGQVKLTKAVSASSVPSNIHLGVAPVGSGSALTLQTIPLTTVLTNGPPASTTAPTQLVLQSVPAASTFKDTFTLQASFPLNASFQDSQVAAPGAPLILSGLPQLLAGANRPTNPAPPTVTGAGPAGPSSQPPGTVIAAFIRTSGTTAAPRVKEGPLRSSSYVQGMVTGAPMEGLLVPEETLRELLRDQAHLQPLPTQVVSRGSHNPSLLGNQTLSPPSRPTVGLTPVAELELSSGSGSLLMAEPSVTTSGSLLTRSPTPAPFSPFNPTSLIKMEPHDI
ETV5, sequence (P41161 whole entry): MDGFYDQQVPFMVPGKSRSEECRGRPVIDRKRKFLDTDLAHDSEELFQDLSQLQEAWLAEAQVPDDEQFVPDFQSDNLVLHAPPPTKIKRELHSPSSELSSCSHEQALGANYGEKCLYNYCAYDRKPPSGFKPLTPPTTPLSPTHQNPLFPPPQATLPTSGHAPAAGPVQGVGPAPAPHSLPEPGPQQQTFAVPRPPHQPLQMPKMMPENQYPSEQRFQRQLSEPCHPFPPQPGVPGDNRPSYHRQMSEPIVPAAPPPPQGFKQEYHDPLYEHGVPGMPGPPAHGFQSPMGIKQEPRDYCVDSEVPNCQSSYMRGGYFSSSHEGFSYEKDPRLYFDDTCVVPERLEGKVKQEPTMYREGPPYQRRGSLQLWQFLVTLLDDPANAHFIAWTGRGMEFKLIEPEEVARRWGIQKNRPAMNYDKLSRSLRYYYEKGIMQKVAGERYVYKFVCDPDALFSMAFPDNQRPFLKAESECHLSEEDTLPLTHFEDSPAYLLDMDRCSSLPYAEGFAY
ETV6, sequence (P41212 whole entry): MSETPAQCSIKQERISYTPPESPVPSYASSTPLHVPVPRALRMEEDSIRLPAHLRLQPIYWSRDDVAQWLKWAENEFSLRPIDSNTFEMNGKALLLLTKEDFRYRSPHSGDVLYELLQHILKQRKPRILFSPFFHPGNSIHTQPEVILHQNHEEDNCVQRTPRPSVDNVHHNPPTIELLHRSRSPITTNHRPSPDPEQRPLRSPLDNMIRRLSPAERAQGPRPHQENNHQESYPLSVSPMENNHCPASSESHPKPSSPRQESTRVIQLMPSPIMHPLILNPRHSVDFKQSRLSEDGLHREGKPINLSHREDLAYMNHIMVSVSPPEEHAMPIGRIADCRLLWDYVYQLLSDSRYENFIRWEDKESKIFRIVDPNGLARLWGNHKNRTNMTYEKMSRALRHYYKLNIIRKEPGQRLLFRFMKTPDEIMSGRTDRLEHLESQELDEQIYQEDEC
CRX, sequence (O43186 whole entry): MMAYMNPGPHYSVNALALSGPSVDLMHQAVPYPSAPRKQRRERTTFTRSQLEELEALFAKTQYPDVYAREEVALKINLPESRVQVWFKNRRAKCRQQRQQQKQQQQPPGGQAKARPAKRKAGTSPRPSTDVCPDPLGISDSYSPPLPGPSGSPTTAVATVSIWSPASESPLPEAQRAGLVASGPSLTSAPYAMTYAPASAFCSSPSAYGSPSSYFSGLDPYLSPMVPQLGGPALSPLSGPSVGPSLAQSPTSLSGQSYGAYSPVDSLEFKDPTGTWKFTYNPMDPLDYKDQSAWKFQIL

Sequence	binding signal (FEV)	binding signal (ETV5)	binding signal (HSF1)	binding signal (SPIC)	binding signal (ELF4)	binding signal (ELK4)	binding signal (ETV2)	binding signal (ELF3)	binding signal (CRX)	binding signal (ETV1)	binding signal (ERF)	binding signal (ETV3L)	binding signal (ETS2)	binding signal (SPDEF)	binding signal (ETV7)	binding signal (ELF5)	binding signal (ETV3)	binding signal (ETV6)
CTGGCT	1.16 fold enrichment (6-mer frequency, TF over GST control)	1.13 fold enrichment (6-mer frequency, TF over GST control)	1.27 fold enrichment (6-mer frequency, TF over GST control)	1.13 fold enrichment (6-mer frequency, TF over GST control)	1.18 fold enrichment (6-mer frequency, TF over GST control)	1.42 fold enrichment (6-mer frequency, TF over GST control)	1.5 fold enrichment (6-mer frequency, TF over GST control)	1.19 fold enrichment (6-mer frequency, TF over GST control)	1.21 fold enrichment (6-mer frequency, TF over GST control)	1.1 fold enrichment (6-mer frequency, TF over GST control)	1.43 fold enrichment (6-mer frequency, TF over GST control)	1.3 fold enrichment (6-mer frequency, TF over GST control)	1.19 fold enrichment (6-mer frequency, TF over GST control)	1.23 fold enrichment (6-mer frequency, TF over GST control)	1.38 fold enrichment (6-mer frequency, TF over GST control)	1.19 fold enrichment (6-mer frequency, TF over GST control)	1.18 fold enrichment (6-mer frequency, TF over GST control)	1.18 fold enrichment (6-mer frequency, TF over GST control)
ATTTGC	1.29 fold enrichment (6-mer frequency, TF over GST control)	1.4 fold enrichment (6-mer frequency, TF over GST control)	1.47 fold enrichment (6-mer frequency, TF over GST control)	1.29 fold enrichment (6-mer frequency, TF over GST control)	1.23 fold enrichment (6-mer frequency, TF over GST control)	1.3 fold enrichment (6-mer frequency, TF over GST control)	1.23 fold enrichment (6-mer frequency, TF over GST control)	1.33 fold enrichment (6-mer frequency, TF over GST control)	1.5 fold enrichment (6-mer frequency, TF over GST control)	1.38 fold enrichment (6-mer frequency, TF over GST control)	1.32 fold enrichment (6-mer frequency, TF over GST control)	1.26 fold enrichment (6-mer frequency, TF over GST control)	1.28 fold enrichment (6-mer frequency, TF over GST control)	1.27 fold enrichment (6-mer frequency, TF over GST control)	1.43 fold enrichment (6-mer frequency, TF over GST control)	1.25 fold enrichment (6-mer frequency, TF over GST control)	1.37 fold enrichment (6-mer frequency, TF over GST control)	1.27 fold enrichment (6-mer frequency, TF over GST control)
